EPAC1 antag – EPAC1 (human) antagonism. O95398. EPAC1 GEF assay, Rap1b-BODIPY-GDP exchange fluorescence. Potency, µM (series often up to 115 µM), without a hit: top-dose activity change, negative = inhibition, most hits filed as inhibitors. actives 0.14% (n = 360,000). AID 720709;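 further: plate controls were vehicle for no effect and positive control for full effect; nearly all actives have a fitted effect of over 50% in size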
EPAC2 ag – agonists of human EPAC2 (RAPGEF4); EPAC2 activation, biochemical qHTS; response scale: 100% = 6.5 mM cAMP response; actives 0.079% (n = 360,000); Potency, µM (titrated, usually from 154 µM), inactives show top-dose activation, hits mostly activators; further: nearly all actives have a fitted effect of over 50% in size
Target sequence (Q8WZA2 whole entry, looked up): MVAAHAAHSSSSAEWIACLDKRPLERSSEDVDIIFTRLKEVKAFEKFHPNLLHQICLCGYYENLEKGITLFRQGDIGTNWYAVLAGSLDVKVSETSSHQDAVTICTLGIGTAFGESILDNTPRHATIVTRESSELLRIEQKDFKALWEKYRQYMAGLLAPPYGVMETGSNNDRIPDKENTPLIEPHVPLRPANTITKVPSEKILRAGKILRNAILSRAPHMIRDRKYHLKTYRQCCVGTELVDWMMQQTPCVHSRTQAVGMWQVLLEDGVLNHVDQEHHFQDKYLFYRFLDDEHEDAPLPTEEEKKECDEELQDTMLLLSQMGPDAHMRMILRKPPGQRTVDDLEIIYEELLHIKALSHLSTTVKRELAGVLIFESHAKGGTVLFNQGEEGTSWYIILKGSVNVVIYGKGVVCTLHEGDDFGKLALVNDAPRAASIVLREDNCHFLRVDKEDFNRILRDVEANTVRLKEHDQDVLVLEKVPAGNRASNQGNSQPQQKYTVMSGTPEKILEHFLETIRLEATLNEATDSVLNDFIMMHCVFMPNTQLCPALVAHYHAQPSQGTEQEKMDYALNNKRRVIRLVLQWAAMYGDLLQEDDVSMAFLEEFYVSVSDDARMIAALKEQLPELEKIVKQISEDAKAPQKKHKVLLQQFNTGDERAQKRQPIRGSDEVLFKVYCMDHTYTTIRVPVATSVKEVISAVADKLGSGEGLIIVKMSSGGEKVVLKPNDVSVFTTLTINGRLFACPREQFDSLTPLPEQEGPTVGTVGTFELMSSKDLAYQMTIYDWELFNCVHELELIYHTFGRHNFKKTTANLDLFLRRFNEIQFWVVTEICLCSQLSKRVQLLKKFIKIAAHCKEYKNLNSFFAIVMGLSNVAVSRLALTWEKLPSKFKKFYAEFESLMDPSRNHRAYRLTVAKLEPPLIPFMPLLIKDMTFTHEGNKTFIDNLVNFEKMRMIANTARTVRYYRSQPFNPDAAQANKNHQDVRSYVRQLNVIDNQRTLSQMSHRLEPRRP
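EPAC2 (100 nM) mixed with Rap1B loaded with BODIPY-GDP (250 nM) plus 50 uM unlabeled GDP; compounds pinned in, 5 min RT, then read every 5 min for 30 min (ex 480, em 540 nm). Normalized to cAMP control.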
USP1 inh – USP1/UAF1 (human) deubiquitinase inhibition. Potency, µM (series often up to 57.1 µM), without a hit: at the top dose activity change, negative = inhibition, hits mostly inhibitors. O94782. recombinant USP1/UAF1, Ub-Rhodamine cleavage fluorescence. actives 0.23% (n = 390,000). AID 743255; further: on the % scale 0 is the no-effect control and ±100 the full control effect; nearly all actives have a fitted effect of over 60% in size
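High-throughput fluorogenic screen: 1nM USP1/UAF1 complex, Ub-Rho substrate 150nM final, 50mM HEPES pH 7.8 with 0.5mM EDTA, 0.1 mg/ml BSA, 1mM TCEP and 0.01% Tween-20.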
EPAC2 antag – blocks human EPAC2 exchange factor | EPAC2 GEF exchange of Rap1B-BODIPY-GDP, fluorescence | AID 720708 | actives 0.18% (n = 360,000) | Q8WZA2 | Potency, µM (doses to about 114 µM), for inactives: top-dose activity, negative = inhibition, actives largely listed as inhibitors; further: on the % scale 0 is the no-effect control and ±100 the full control effect; nearly all actives have a fitted effect of over 45% in size
EPAC1 ag – EPAC1 (human) agonism; Potency, µM (doses to about 154 µM), for the others: top-dose activation, usual class: activators; AID 720707; actives 0.073% (n = 360,000); O95398; EPAC1 agonist qHTS, biochemical assay; response scale: 100% = response to 6.5 mM cAMP; further: nearly all actives have a fitted effect of over 60% in size
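EPAC1 100 nM, Rap1B–BODIPY-GDP 250 nM, unlabeled GDP 50 uM; compound titration; 5 min RT; kinetic read ex480/em540 at 5-min intervals ×30 min; data normalized to 6.5 mM cAMP agonist control.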
GLP1R cytotox – cytotoxic in the GLP-1 receptor inverse agonist counter-screen; HEK293 cAMP-luciferase reporter cells, luminescence, 24 h; Potency, µM (highest dose often 38.3 µM), without a hit: top-dose activity change, negative = inhibition, actives largely listed as inhibitors; actives 0.13% (n = 410,000); AID 624418;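 further: loss of luciferase light is scored as toxicity; on the % scale 0 is the no-effect control and ±100 the full control effect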
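To flag toxic compounds, the library was rerun on cells for 24 hr at 37 deg C and 5% CO2. Viability-linked luminescence was captured 12 min after adding luciferase detection reagent.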
* hit, by the source's call; [ ] = dose if it differs, or a comment. Rows were chosen to be rich in hits. Some 0.55% of all compounds tested hit in one or more screens of this group. The call rests on the fitted dose curve; in most records, active means well fitted curve in the direction sought with a large enough effect; inconclusive means small, poorly fitted or top-dose-only effect, or another doubt; inactive means no such curve, though single readings can be large; an effect the other way counts as inactive or inconclusive. Potency means the concentration at half of the fitted maximal effect.

Results for Cc1ccc(C)c(CSc2c(C(C)C)cnc3c2c(=O)n(C)c(=O)n3C)c1 ?
USP1 inh: -20%; GLP1R cytotox: 8%

How did O=C1c2ccccc2S(=O)(=O)c2cc(N3CCN(C(=O)c4ccccc4)CC3)ccc21 do in these assays?
EPAC1 antag: 1%; EPAC2 ag: -10%; USP1 inh: -16%; EPAC2 antag: 51%; EPAC1 ag: -2%; GLP1R cytotox: 36%

What do the screens show for `CCc1ccc(NC2=CC(=O)C(=O)c3ccccc32)cc1`?
EPAC1 antag: -23%; EPAC2 ag: 0%; USP1 inh: 28µM*; EPAC2 antag: -8%; EPAC1 ag: -40%; GLP1R cytotox: -13%

How did CN1CCN(CCCN2c3ccccc3Sc3ccc(Cl)cc32)CC1 do in these assays?
EPAC1 antag: -28%; EPAC2 ag: 1%; USP1 inh: -15%; EPAC2 antag: 13µM*; EPAC1 ag: -9%; GLP1R cytotox: inconclusive

How did CCOC(=O)c1ccccc1NC(=O)CSc1nnc(CC)n2c1cc1occc12 do in these assays?
USP1 inh: 4%; GLP1R cytotox: -19%

Results for O=C(NCCc1nc2ccccc2n1Cc1ccccc1F)c1ccc(F)cc1 ?
USP1 inh: -23%; GLP1R cytotox: -7%

Results for CC(=O)Nc1ccc(S(=O)(=O)Nc2nc3ccccc3nc2Nc2ccc(N)cc2)cc1 ?
EPAC1 antag: inconclusive; EPAC2 ag: -7%; USP1 inh: 6%; EPAC2 antag: -4%; EPAC1 ag: -11%; GLP1R cytotox: 7%

Results for Nc1ccc(/C=C/C(=O)c2cccs2)cc1 ?
EPAC1 antag: 22%; EPAC2 ag: 24%; USP1 inh: 25µM*; EPAC2 antag: 17%; EPAC1 ag: 16%; GLP1R cytotox: -1%

What do the screens show for `CSCCC(C(=O)O)N1C(=O)c2ccc(C(=O)O)cc2C1=O` (centres undefined)?
EPAC1 antag: 5%; EPAC2 ag: 10µM*; USP1 inh: -15%; EPAC2 antag: -5%; EPAC1 ag: 3%; GLP1R cytotox: 1%

How did Cc1ccc(-c2cc(C(=O)Nc3ccc4c(c3)OCCO4)c3ccccc3n2)cc1 do in these assays?
EPAC1 antag: -5%; EPAC2 ag: 7.9µM*; USP1 inh: inconclusive; EPAC2 antag: -14%; EPAC1 ag: 8%; GLP1R cytotox: -7%

How did Cc1ccc(CSC2=NCCN2S(=O)(=O)c2ccccc2)cc1 do in these assays?
EPAC1 antag: 2%; EPAC2 ag: 7%; USP1 inh: -23%; EPAC2 antag: -17%; EPAC1 ag: 9%; GLP1R cytotox: -2%

What do the screens show for `CC(=O)[C@H]1[C@@H]2C(=O)N(c3cccc(Cl)c3)C(=O)[C@@H]2[C@H]2c3ccccc3C=CN21`?
EPAC1 antag: -8%; EPAC2 ag: 15%; USP1 inh: 10µM*; EPAC2 antag: 0%; EPAC1 ag: 3%; GLP1R cytotox: 29%

What do the screens show for `CCOC(=O)c1cc2n(c1/N=C/N(C)C)-c1ccccc1C2=O`?
EPAC1 antag: 137%; EPAC2 ag: 100µM*; USP1 inh: 25µM*; EPAC2 antag: 48%; EPAC1 ag: 100µM*; GLP1R cytotox: 69%

How did Cc1cccc(NS(=O)(=O)c2c(C)nc3sccn3c2=O)c1C do in these assays?
USP1 inh: inconclusive; GLP1R cytotox: 21%

Bioassay records from PubChem.
